Experimental data published in ChEMBL document CHEMBL1157539, “Thousands of chemical starting points for antimalarial lead identification” (Nature, 2010).

How the values were obtained:
Type in all cases: functional
[1] = test system: Plasmodium falciparum; assay: GSK_TCMDC: Inhibition of Plasmodium falciparum 3D7 in whole red blood cells, using parasite LDH activity as an index of growth. Test compounds present at 2uM
[2] = test system: Plasmodium falciparum; assay: GSK_TCMDC: Inhibition of Plasmodium falciparum Dd2 in whole red blood cells, using parasite LDH activity as an index of growth. Test compounds present at 2uM
[3] = test system: HepG2; assay: GSK_TCMDC: Percent inhibition of human HepG2 cell line. Test compounds present at 10uM.

Compound	Inhibition [1] [%]	Inhibition [2] [%]	Inhibition [3] [%]
O=C(/C=C/c1ccc(F)c(Br)c1)NCCCCCN1CCC(c2c[nH]c3ccccc23)CC1	92	10	39
COc1cc2cc(-c3nc4ccccc4[nH]3)c(N)nc2cc1OC.Cl	100	100	91
COc1ccc(S(=O)(=O)N2CCCC(C)C2)cc1N1CCN(C(=O)c2ccc([N+](=O)[O-])o2)CC1 (stereo not drawn)	94	4	0
CC1CCCN(S(=O)(=O)c2cc(Br)cc3c2N(C(=O)C2CC2)CC3)C1 (stereo not drawn)	83	70	0
COc1cccc(Nc2nc(C)cc(NC3CCCC3)n2)c1	100	79	41
Cn1c(NC(=O)C2CCC(CNC(=O)c3ccc(O)c(-c4ccc(Cl)c(Cl)c4)c3)CC2)nc2ccccc21 (stereo not drawn)	99	100	40
CCN(CC)CCN(Cc1ccc(-c2ccc(C(F)(F)F)cc2)cc1)C(=O)Cn1nc(-c2ccc(C(F)(F)F)cc2)ccc1=O	100	83	44
O=C(NCCN1CCCc2ccccc21)C1CCN(c2nc(-c3ccc(Cl)cc3)no2)CC1	86	62	11
COc1ccc2c(NN=Cc3ccncc3)ccnc2c1	95	6	0
CC(C)(C)c1cc(Cn2ccnc2)cc(C(C)(C)C)c1O	85	3	4
Cl.c1ccc(Oc2ccc(Nc3nncc4ccccc34)cc2)cc1	86	82	20
CCCNCc1ccc(-c2ccc(CN(CCOC)C(=O)c3ccc([N+](=O)[O-])c(C)c3)cc2)nc1.O=C(O)C(F)(F)F	97	23	2
O=C(/C=C/c1ccc(Cl)c(Cl)c1)NC1CCN(CCCNC(=O)c2cccc(Cl)c2)CC1.O=C(O)C(F)(F)F	100	28	36
CC(Cc1ccc(OCc2ccccc2)cc1)Nc1nc(O)c2ccccc2n1.Cl (stereo not drawn)	98	96	2
CC[C@H]1CN(Cc2ccccc2Br)CC[C@H]1CCCc1ccnc2ccc(O)cc12	86	2	12
O=C(C1CCN(C(c2ccccc2)c2ccc(Cl)c(Cl)c2)CC1)N1CC=CC1 (stereo not drawn)	89	84	1
O=C(/C=C/c1cccc(C(F)(F)F)c1)NCCCCCN1CCN(C(=O)Nc2ccc(Cl)c(Cl)c2)CC1.O=C(O)C(F)(F)F	89	0	29
Cc1cccc2nc(-c3ccc(-c4cccc(CNCCNC(=O)c5ccnn5C)c4)cc3)[nH]c12.O=C(O)C(F)(F)F	100	92	17
COc1ccc(CN2CCCN(Cc3cccc(NC(=O)c4ccc(Cl)c(Cl)c4)c3)CC2)cc1.O=C(O)C(F)(F)F	86	19	38
CC(C)Cc1cn(-c2nc(C(=N)N)cs2)c2cc(Cl)ccc12	100	98	98
COc1cc(CNC[C@@H](O)[C@H](Cc2ccccc2)NC(=O)c2cc(OC(C)C)cc(N3CCCCS3(=O)=O)c2)cc(OC)c1.Cl	100	94	7

Compound	Inhibition [1] [%]	Inhibition [2] [%]	Inhibition [3] [%]
c1ccc(Oc2ccc(Nc3ccnc(Nc4ccc(CN5CCOCC5)cc4)n3)cc2)cc1	92	38	46
COC(=O)c1ccc2nc(-c3ccc(C(=O)NCc4ccc(Cl)c(Cl)c4)cc3)[nH]c2c1	95	3	1
CNC(=O)c1c(NC(=O)c2cccs2)sc2c1CCCC2	94	2	2
O=C(Nc1ccccc1)NC1CCN(CCC2(c3ccc(Cl)c(Cl)c3)COCN(C(=O)c3ccccc3)C2)C1 (stereo not drawn)	92	81	23
Cc1cc(O)nc(NC(=N)NOCc2ccccc2)n1	100	1	0
COc1ccc2nccc([C@@H](O)CN3CCC(NCc4cc5cc(Cl)ccc5[nH]4)CC3)c2c1.O=C(O)C(=O)O	99	64	27
Cc1cc(F)ccc1[C@H]1CNCCN1C(=O)N(C)C(C)(C)c1cc(C(F)(F)F)cc(C(F)(F)F)c1.Cl	100	100	24
N[C@@H](COc1cccc2c(-c3ccncc3)c(-c3cccc(NC(=O)Nc4ccccc4)c3)nn12)c1ccccc1	100	71	9
CN(C)Cc1cc(Nc2ccnc3cc(Cl)ccc23)ccc1O.Cl	100	100	36
Cc1nc(N)nc(N)c1CCCOc1ccc(Br)cc1	97	5	30
COc1ccc2nc3cc(Cl)ccc3c(NCCCCN)c2c1.Cl	100	62	52
O=C(Nc1ccc(Cl)c(Cl)c1)C1CCC(=O)N1[C@@H](Cc1ccccc1)C(=O)NCCc1ccc(Cl)cc1 (stereo partly drawn)	95	0	3
O=C(NC1CC1)c1ccc(N2CCCCN2CCc2ccccc2)c(C(F)(F)F)c1.O=C(O)C(F)(F)F	98	84	0
O=C(Nc1ccccc1)N(Cc1cccc(-c2ccc(CNCCc3ccccc3)cc2)c1)C1CCN(Cc2ccccc2)CC1.O=C(O)C(F)(F)F	100	95	100
CCN(CC)CCOc1cc2c(cc1Br)-c1cc(Br)c(OCCN(CC)CC)cc1C2=NO.Cl	100	98	99
Cc1c(C)c2c(c(C)c1O)CCC(C)(CCC(=O)O)O2 (stereo not drawn)	96	0	8
Cc1cccc2nc(-c3cccc(-c4ccc(NC(=O)C5CC(=O)Nc6ccccc65)cc4)c3)[nH]c12 (stereo not drawn)	87	56	15
Cc1cccc2nc(-c3cccc(-c4ccc(NC(=O)COC(C)C)cc4)c3)[nH]c12	82	11	0
CC1(CCCCN2CCC(c3c[nH]c4cnccc34)CC2)C(=O)Nc2cccc(Cl)c21 (stereo not drawn)	100	0	26
Cc1ccccc1N1CCN(c2ncc(C(=O)NC3CC3)cc2Cl)CC1.O=C(O)C(F)(F)F	91	96	23
CC(=O)CCc1ccc(OCCN(Cc2ccccc2C(F)(F)F)c2ccc(C#N)c(C(F)(F)F)c2)cc1	100	87	14

Compound	Inhibition [1] [%]	Inhibition [2] [%]	Inhibition [3] [%]
Cc1[nH]c(C)c(-c2cccc(-c3ccc(OC(F)(F)F)cc3)c2)c(=O)c1Br	97	96	45
Cc1cc(=NN=Cc2ccc(Cl)cc2)c2ccc(F)cc2[nH]1	100	87	6
Cc1ccc(-c2cccc3c(NC(=O)Nc4ccc5nccc(N6CCN(C)CC6)c5c4)cccc23)cn1.Cl	90	89	6
NC(=O)C1Cc2ccccc2CN1CC(=O)Nc1ccccc1Sc1ccccc1 (stereo not drawn)	100	99	5
CSC1=NC(=Nc2ccccc2C)C2(CCC(C(C)(C)C)CC2)N1c1ccccc1Cl.I (stereo not drawn)	96	89	3
FC(F)(F)c1ccc2[nH]c(-c3ccc(-c4cccc(CN5CCCCC5)c4)cc3)nc2c1.O=C(O)C(F)(F)F	100	99	22
CC(Oc1c(C2CCN(CCCCNC(=O)c3ccc(-c4ccc(C#N)cc4)cc3)CC2)ccc2c1CCCC2)C(N)=O (stereo not drawn)	100	83	41
Cc1[nH]c(C)c(-c2ccc(-c3ccc(OC(F)(F)F)cc3)cc2)c(=O)c1Br	96	97	33
Cc1c(Br)cc2nc(-c3ccc(C(=O)NC4CCN(Cc5ccccc5)CC4)cc3)[nH]c2c1C	100	98	4
CCc1cc(Br)c2c(c1)C(NCCCNc1cc(=O)c3ccccc3[nH]1)CCN2 (stereo not drawn)	94	20	13
FC(F)(F)c1ccc2[nH]c(-c3ccc(-c4cccc(CN5CCN(c6ccncc6)CC5)c4)cc3)nc2c1.O=C(O)C(F)(F)F	100	99	82
COc1ccc(-c2csc3nc(C)nc(Cl)c23)cc1OC	97	95	0
O=C(/C=C/c1ccc(Cl)c(Cl)c1)NCCCCCN1CCC(NC(=O)Nc2ccc(Cl)c(Cl)c2)CC1	100	1	23
CCN(CC)CCN(Cc1ccc(-c2ccc(C(F)(F)F)cc2)cc1)C(=O)Cn1c(CCc2ccc(F)c(F)c2)cc(=O)c2ccccc21.O=C(O)C(O)C(O)C(=O)O	95	26	23
O=C(O)C(F)(F)F.Oc1ccc(CCCNc2nc(NCc3ccccc3-c3ccccc3)nc(NC3CCNCC3)n2)cc1	97	2	0
Cc1ccccc1C1CCN(C2CCC(NC(=O)c3ccc(-c4ccccn4)s3)CC2)CC1 (stereo not drawn)	87	17	32
Cc1cccc(Nc2nc3nonc3nc2Nc2cccc(Cl)c2Cl)c1C	91	95	88
CN1CCN(CCCN(Cc2csc(-c3ccc(CNCc4ccccc4)cc3)n2)S(=O)(=O)c2ccccc2Cl)CC1.O=C(O)C(F)(F)F	93	81	13
NC1=NC(c2ccccc2)(c2ccccc2)C(=O)N1C1CCCCC1.O=CO	100	87	13
